PLK1 PBD inh = blocks phosphopeptide binding to human PLK1 polo-box domain; P53350; Plk1 PBD binding of FITC phosphopeptide, fluorescence polarization; AID 720504; actives 2.8% (n = 360,000); Potency, µM, without a hit: max response, negative = inhibition, most hits filed as inhibitors; note: potency is the fitted concentration of half-maximal effect; series mostly up to about 57 µM; % is set by controls: 0 for no effect and ±100 for the full control effect; nearly all actives have a fitted effect of over 65% in size
PI5P4Ka inh = inhibitors of human PI5P4K alpha; P48426; PI5P4Kalpha enzyme, ADP-Glo luminescence, 60 min; stronger effect = lower value; max response, %; actives 1.2% (n = 330,000); active = max response of -50% or lower; inconclusive = between -30% and -50%; inactive = -30% or higher; note: value at the top dose of about 77 µM; % is set by controls: 0 for no effect and ±100 for the full control effect
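ADP-Glo luminescence end-point read after a 60 min room-temperature kinase reaction of PI5P4Kalpha plus substrate, initiated with ATP at 5 microM final. Buffer: 0.038 M HEPES pH 7.4, EGTA, 0.1% CHAPS, 5% DMSO.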
G9a block = blocks human histone lysine methyltransferase G9a; G9a H3K9 monomethylation, AlphaScreen, 2 h; AID 504332; Potency, µM (highest dose often 102 µM), for the others: top-dose activity, negative = inhibition, most hits filed as inhibitors; Q96KQ7; actives 8.8% (n = 350,000); note: potency is the fitted concentration of half-maximal effect; % is set by controls: 0 for no effect and ±100 for the full control effect; nearly all actives have a fitted effect of over 75% in size
Target sequence (Q96KQ7 913-1193 limits assumed): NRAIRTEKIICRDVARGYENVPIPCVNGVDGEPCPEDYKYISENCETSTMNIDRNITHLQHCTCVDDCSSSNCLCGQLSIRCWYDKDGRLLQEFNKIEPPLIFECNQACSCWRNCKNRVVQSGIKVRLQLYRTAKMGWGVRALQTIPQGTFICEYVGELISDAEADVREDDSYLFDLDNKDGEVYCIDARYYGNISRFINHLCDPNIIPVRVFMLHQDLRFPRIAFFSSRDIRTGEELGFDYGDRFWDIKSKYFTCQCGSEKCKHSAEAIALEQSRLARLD
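Methyltransferase reactions run at room temperature for 2 h (20 nM enzyme, 500 nM biotin-H3K9 peptide, 20 uM SAM) after a 15 min compound preincubation; product detected by AlphaScreen beads and anti-H3K9me1 antibody.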
BAZ2B inh = BAZ2B (human) inhibition; AID 504333; Q9UIF8; actives 4.4% (n = 360,000); AlphaScreen BAZ2B-H3K14Ac peptide displacement; Potency, µM (series often up to 114 µM), for inactives: top-dose activity change, negative = inhibition, actives largely listed as inhibitors; note: potency is the fitted concentration of half-maximal effect; % is set by controls: 0 for no effect and ±100 for the full control effect; nearly all actives have a fitted effect of over 60% in size
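Multi-concentration screen (max 110 uM) measuring displacement of acetylated histone H3 peptide from BAZ2B by AlphaScreen, using 50 nM protein, 50 nM peptide and 10 ug/mL streptavidin donor plus Ni-chelate acceptor beads.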
HP1b binding inh = blocks HP1-beta chromodomain binding to methylated histone tails. P83916. AlphaScreen HP1-beta / biotin-H3K9me3 peptide binding. Potency, µM (titrated, usually from 114 µM), without a hit: at the highest dose activity change, negative = inhibition, actives largely listed as inhibitors. actives 0.56% (n = 390,000); note: potency is the fitted concentration of half-maximal effect; nearly all actives have a fitted effect of over 70% in size
Target sequence (P83916 whole entry, looked up): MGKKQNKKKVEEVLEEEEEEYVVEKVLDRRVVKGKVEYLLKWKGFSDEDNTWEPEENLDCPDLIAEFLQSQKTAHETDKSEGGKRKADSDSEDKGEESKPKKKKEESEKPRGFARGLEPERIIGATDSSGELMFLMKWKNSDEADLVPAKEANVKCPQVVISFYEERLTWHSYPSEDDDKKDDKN
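HP1-beta protein (50 nM final) preincubated 30 min at room temperature with biotinylated H3(1-18)K9me3 peptide (50 nM) in PBS pH 7.4, 0.01% Tween-20, then compound added for 30 min. AlphaScreen streptavidin donor/nickel chelate acceptor beads (10 ug/mL final), 30 min dark, luminescence read.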
JMJD2A Tudor inh = JMJD2A Tudor domain (human) inhibition; O75164; AlphaScreen JMJD2A-Tudor / H3K4me3 peptide binding; Potency, µM (titrated, usually from 114 µM), for inactives: at the highest dose activity change, negative = inhibition, hits mostly inhibitors; actives 4.4% (n = 390,000); AID 504339; note: potency is the fitted concentration of half-maximal effect; % is set by controls: 0 for no effect and ±100 for the full control effect; nearly all actives have a fitted effect of over 50% in size
Numbers without * were called inactive; ? = inconclusive; · = no result shown; [ ] = remark or other dose. A selection: hits, their analogues and other compounds. The true share with any hit is near 12%. Unless noted, calls come from the whole dose curve; as a rule, active = well fitted curve in the direction sought with a large enough effect; inconclusive = small, poorly fitted or top-dose-only effect, or another doubt; inactive = no such curve, though single readings can be large; an effect the other way counts as inactive or inconclusive.

SMILES	PLK1 PBD inh	PI5P4Ka inh	G9a block	BAZ2B inh	HP1b binding inh	JMJD2A Tudor inh
O=C(Nc1ccc(OCc2ccccc2)cc1)c1ccccc1	-5%	2	12%	·	31%	-3%
CC(=O)N1CCN(c2ccc(NC(=O)C(c3ccccc3)c3ccccc3)cc2)CC1	10%	1	50µM*	-39%	-7%	?
CN(C)c1ccc(Nc2ncnc3ccc(Br)cc23)cc1	-1%	-19	10µM*	45µM*	?	45µM*
O=C(O)c1cccc(CN2C(=O)c3ccccc3C2=O)c1	-8%	1	17%	1%	8%	-2%
O=c1[nH]c2c(s1)C(c1ccc(O)cc1)C1C3CCC(C3)C1S2 (centres undefined)	?	-23	?	?	-20%	-35%
S=C1NCCNC(=S)NCCOCCOCCOCCN1	0%	12	25µM*	14%	40%	1%
CCOC(=O)N1CCN(C(=O)C2CCN(CC3CCCCC3)CC2)CC1	10%	15	35µM*	-26%	-14%	8.9µM*
COC(=O)c1cc(=O)nc(NN=Cc2ccc(C)cc2)s1	-12%	-9	·	·	·	·
Cc1ccc(Cl)cc1N1CCN(Cc2nc3ccsc3c(=O)[nH]2)CC1	30µM*	1	2.8µM*	-37%	-17%	-25%[11.4 µM]
CCN1C(=O)[C@H]2[C@@H](c3ccc(-c4ccc(F)cc4)c(OC)c3)N[C@@](C)(C(=O)OC)[C@H]2C1=O	-7%	-4	?	56µM*	26%	?
O=C(Nc1nc2ccccc2s1)c1cnccn1	-5%	·	3.5µM*	7%	26%	-33%
O=C(c1cnccn1)N1CCC2(CC1)CN(Cc1ccccc1)C2	·	·	-3%[12.7 µM]	·	·	·
COc1cc(-c2noc(C)c2/C=C/c2cccc([N+](=O)[O-])c2)cc(OC)c1OC	-4%	1	·	?	22%	-27%
CC(C)Sc1ccccc1C(=O)Nc1ccc2c(c1)n(C)c(=O)n2C	-8%	1	6.3µM*	56µM*	5%	-2%
Cc1ccc(C)c(NC(=S)NCc2ccc3[nH]c4c(c3c2)CCCC4)c1	-17%	7	40µM*	32µM*	?	50µM*
COc1ccc(Cc2c(-c3cccc(Br)c3)nc3c(C)cc(Br)cn23)c(C)c1	5%	-7	·	·	·	·
COc1ccc2c(c1)-c1nc(/N=C/c3c(O)ccc4ccccc34)sc1CC2	?	-6	1.6µM*	?	?	40µM*
COc1ccc(NC(=O)CN(C)CC(=O)NCC2CCCCC2)cc1	0%	-1	56µM*	0%	17%	?
COc1ccc(-c2coc3cc(OC(C)=O)ccc3c2=S)cc1	12µM*	?	·	·	?	45µM*
Cc1cc(=O)n(CC(C)O)c(O)c1C#N (centres undefined)	-4%	0	10µM*	-12%	41%	-18%
O=C1c2ccccc2C(=O)N1OS(=O)(=O)c1ccc(F)cc1	5.3µM*	1	2.2µM*	-32%	41%	9%
CC(=O)/C(=N/Nc1ccc(C)cc1)Sc1nnc(CCc2ccccc2)n1-c1ccccc1	-19%	-2	?	2%	11%	?
C[C@H]1CN(CCc2ccccc2)C(=O)[C@@H]1CC(=O)Nc1ccccc1	-16%	-5	·	·	·	·
[O-]/C(=C(\C(=S)Nc1cccc2ccccc12)[n+]1ccccc1)c1cccs1	-20%	-16	35µM*	?	?	79µM*

Assay outcomes: PubChem BioAssay, National Center for Advancing Translational Sciences (NCATS)
